± gives the standard deviation of the averaged measurements.

The test system of test [1] is DLD1. Briefly: cell viability (CellTiter-Glo) relative to plate median (fraction of plate median); higher = more viable cells. The conditions noted are these: 10 µM, treatment time 24 h. A digest of the protocol: (§1)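 Each value averages two independent replicates in which the well signal was normalised to the plate median (webcellHTS2, additive, without log transformation). The signal was firefly luciferase or CellTiterGlo luminescence, read on parallel plates with a Tecan F500. The cells were colorectal cancer lines with stable lentiviral TCF/Wnt firefly luciferase reporters in 384-well plates, dosed 24 h after seeding with kinase inhibitor library compounds at a final 10 µM for 24 h.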
Background: In ATP-based viability assays light output follows the ATP content of the culture.

Test [2] has as its system HCT116. The description is as above. The conditions noted are these: 10 µM; treatment time 24 h; reporter: TCF4/Wnt. A digest of the protocol:
as §1

For test [3], the system named is SW480. Described as above. The settings on record: 10 µM; treatment time 24 h; reporter: 7TFP. A digest of the protocol:
as §1

Test [4] concerns DLD1. Briefly: TCF/Wnt firefly luciferase reporter signal relative to plate median (fraction of plate median); higher = higher Wnt reporter signal. The conditions noted are these: 10 µM, treatment time 24 h. Summed up:
as §1
(Reporter assays use an easily measured gene product as a stand-in for the process of interest.)

The test system of test [5] is HCT116. The description is as above. The conditions noted are these: 10 µM; treatment time 24 h; reporter: TCF4/Wnt. A digest of the protocol:
as §1

Test [6] relates to SW480. The description is as above. The settings on record: 10 µM; treatment time 24 h; reporter: 7TFP. Summed up:
as §1

Take `CC(C)(O)CC(=O)NCCn1ccc2ncnc(Nc3ccc(Oc4cccc(C(F)(F)F)c4)c(Cl)c3)c21`: the cell viability with DLD1 [1] (reporter: 7TFP) came to 1.04 ± 0.16; in the test on DLD1 [1] (reporter: TCF4/Wnt), 1.03 ± 0.089; in the test on HCT116 [2] it was 1.17 ± 0.14; in the test with SW480 [3], 0.959 ± 0.058. Also, the “TCF/Wnt firefly luciferase reporter signal” value is 1.16 ± 0.15 in the test on DLD1 [4] (reporter: 7TFP), 1.07 ± 0.18 with DLD1 [4] (reporter: TCF4/Wnt), 0.902 ± 0.27 with HCT116 [5] and 0.879 ± 0.5 in the test with SW480 [6].

As to `CN(C)Cc1cccc(N=C(c2ccccc2)c2c(O)[nH]c3cc(C(=O)N(C)C)ccc23)c1`, the cell viability in the test on DLD1 [1] (reporter: 7TFP) came out at 1.13 ± 0.057; with DLD1 [1] (reporter: TCF4/Wnt) it was 0.947 ± 0.0014; in the test on HCT116 [2] it was 1.13 ± 0.099; in the test with SW480 [3], 1.19 ± 0.035. For the same compound, the “TCF/Wnt firefly luciferase reporter signal” value in the test with DLD1 [4] (reporter: 7TFP) was determined as 0.966 ± 0.12; with DLD1 [4] (reporter: TCF4/Wnt), 0.85 ± 0.061; in the test on HCT116 [5], 1.11 ± 0.16; in the test with SW480 [6], 1.11 ± 0.014.

Turning to `CCS(=O)(=O)N1CC(CC#N)(n2cc(-c3ncnc4[nH]ccc34)cn2)C1`, the cell viability in the test with DLD1 [1] (reporter: 7TFP) amounted to 1.025 ± 0.0071; in the test on DLD1 [1] (reporter: TCF4/Wnt), 1.02 ± 0.021; in the test on HCT116 [2] it was 1.22 ± 0.092; in the test on SW480 [3], 0.943 ± 0.0014. For the same compound, the “TCF/Wnt firefly luciferase reporter signal” value in the test on DLD1 [4] (reporter: 7TFP) stood at 1.09 ± 0.16; with DLD1 [4] (reporter: TCF4/Wnt), 0.764 ± 0.18; in the test on HCT116 [5], 0.974 ± 0.11; with SW480 [6] it was 0.985 ± 0.021.

For `Oc1cccc(-c2nc(N3CCOCC3)c3oc4ncccc4c3n2)c1`, the cell viability with DLD1 [1] (reporter: 7TFP) was 0.906 ± 0.036; in the test on DLD1 [1] (reporter: TCF4/Wnt) it was 0.917 ± 0.038; with HCT116 [2], 0.862 ± 0.15; with SW480 [3] it was 1.12 ± 0.05. Moreover, the “TCF/Wnt firefly luciferase reporter signal” value in the test on DLD1 [4] (reporter: 7TFP) turned out to be 0.717 ± 0.061; with DLD1 [4] (reporter: TCF4/Wnt), 0.954 ± 0.093; with HCT116 [5], 0.869 ± 0.012; in the test with SW480 [6], 1.1 ± 0.24.

As to `Cc1[nH]nc2ccc(-c3cncc(OC[C@@H](N)Cc4ccccc4)c3)cc12`, the cell viability is 1.02 ± 0.18 in the test on DLD1 [1] (reporter: 7TFP), 1.17 ± 0.05 in the test on DLD1 [1] (reporter: TCF4/Wnt), 0.755 ± 0.036 in the test with HCT116 [2] and 1.19 ± 0.099 in the test on SW480 [3]. For the same compound, the “TCF/Wnt firefly luciferase reporter signal” value came out at 0.51 ± 0.029 with DLD1 [4] (reporter: 7TFP), 0.189 ± 0.021 in the test with DLD1 [4] (reporter: TCF4/Wnt), 0.196 ± 0.047 with HCT116 [5] and 0.822 ± 0.042 in the test with SW480 [6].

For the compound `O=C1NC(=O)C(=Cc2ccc(-c3ccc(F)cc3)o2)S1` (stereo in doubt), the cell viability is 1.08 ± 0.11 in the test on DLD1 [1] (reporter: 7TFP), 1.11 ± 0.064 in the test with DLD1 [1] (reporter: TCF4/Wnt), 1.09 ± 0.11 in the test with HCT116 [2] and 0.937 ± 0.1 with SW480 [3]. In addition, the “TCF/Wnt firefly luciferase reporter signal” value in the test on DLD1 [4] (reporter: 7TFP) was found to be 1.25 ± 0.021; in the test with DLD1 [4] (reporter: TCF4/Wnt), 1.55 ± 0.16; with HCT116 [5], 1.29 ± 0.38; with SW480 [6] it was 1.1 ± 0.13.

Turning to `CCOc1cc2ncc(C#N)c(Nc3ccc(OCc4ccccn4)c(Cl)c3)c2cc1NC(=O)/C=C/CN(C)C` [Neratinib (HKI-272)], the cell viability came to 0.817 ± 0.03 in the test on DLD1 [1] (reporter: 7TFP), 0.877 ± 0.1 in the test with DLD1 [1] (reporter: TCF4/Wnt), 0.982 ± 0.083 in the test with HCT116 [2] and 0.541 ± 0.72 in the test with SW480 [3]. For the same compound, the “TCF/Wnt firefly luciferase reporter signal” value was 0.521 ± 0.3 in the test with DLD1 [4] (reporter: 7TFP), 0.763 ± 0.05 in the test on DLD1 [4] (reporter: TCF4/Wnt), 0.53 ± 0.33 in the test on HCT116 [5] and 0.508 ± 0.7 with SW480 [6].

For the compound `Cn1c(=O)c(F)c(Nc2ccc(I)cc2F)c2c(=O)n(C[C@@H](O)CO)cnc21`, the cell viability with DLD1 [1] (reporter: 7TFP) stood at 1.24 ± 0.05; with DLD1 [1] (reporter: TCF4/Wnt) it was 1.2; in the test with HCT116 [2], 0.9705 ± 0.0035; in the test on SW480 [3] it was 1.18 ± 0.035. Besides, the “TCF/Wnt firefly luciferase reporter signal” value in the test on DLD1 [4] (reporter: 7TFP) was determined as 1.66 ± 0.057; in the test on DLD1 [4] (reporter: TCF4/Wnt), 1.61 ± 0.62; in the test on HCT116 [5], 1.31 ± 0.42; in the test on SW480 [6], 2.19 ± 0.11.

On to `FC(F)(F)c1ccc(Nc2nc3ccc(Oc4ccnc(-c5ncc(C(F)(F)F)[nH]5)c4)cc3[nH]2)cc1` [Raf265 derivative], for which the cell viability worked out at 1.1 in the test with DLD1 [1] (reporter: 7TFP), 1.07 ± 0.014 with DLD1 [1] (reporter: TCF4/Wnt), 1.2 ± 0.21 in the test with HCT116 [2] and 0.975 ± 0.12 in the test with SW480 [3]. Besides, the “TCF/Wnt firefly luciferase reporter signal” value with DLD1 [4] (reporter: 7TFP) was found to be 1.11 ± 0.085; in the test with DLD1 [4] (reporter: TCF4/Wnt), 1.16 ± 0.085; in the test with HCT116 [5], 0.912 ± 0.28; in the test on SW480 [6], 0.81 ± 0.44.

In the case of `CCOc1ccn(-c2ccc(F)cc2)c(=O)c1C(=O)Nc1ccc(Oc2ccnc(N)c2Cl)c(F)c1`, the cell viability in the test with DLD1 [1] (reporter: 7TFP) stood at 0.97 ± 0.071; in the test on DLD1 [1] (reporter: TCF4/Wnt), 0.971 ± 0.056; in the test with HCT116 [2] it was 1.16 ± 0.014; with SW480 [3], 0.991. Moreover, the “TCF/Wnt firefly luciferase reporter signal” value in the test on DLD1 [4] (reporter: 7TFP) was found to be 0.983 ± 0.12; with DLD1 [4] (reporter: TCF4/Wnt) it was 0.893 ± 0.12; in the test with HCT116 [5], 1.19 ± 0.23; in the test with SW480 [6] it was 0.978 ± 0.031.

Turning to `CCN(CC)CCNC(=O)c1c(C)[nH]c(/C=C2\C(=O)Nc3ccc(F)cc32)c1C` [Sunitinib Malate (Sutent)], the cell viability with DLD1 [1] (reporter: 7TFP) is 0.867 ± 0.1; in the test on DLD1 [1] (reporter: TCF4/Wnt), 0.9685 ± 0.0035; with HCT116 [2], 0.659 ± 0.31; with SW480 [3] it was 1.02 ± 0.15. Also, the “TCF/Wnt firefly luciferase reporter signal” value with DLD1 [4] (reporter: 7TFP) was determined as 0.939 ± 0.051; with DLD1 [4] (reporter: TCF4/Wnt), 0.87 ± 0.18; in the test with HCT116 [5], 0.605 ± 0.33; in the test with SW480 [6] it was 1.14 ± 0.21.

For the origin of these results see the supplement of paper PMC6522484.
